From PubChem BioAssay
In the library only some 11% were active in any assay of this set; here they are far more common.
JMJD2A Tudor: inhibitors of human JMJD2A Tudor domain; AlphaScreen JMJD2A-Tudor / H3K4me3 peptide binding; 390,000 compounds, 4.4% hits; AID 504339; Potency, µM (highest dose often 114 µM), for inactives: at the top dose activity change, negative = inhibition, usual class: inhibitors; also: potency is read from the fitted curve at half-maximal effect; % is scaled to controls: 0 for no effect and ±100 for the full control effect; nearly all actives have a fitted effect of over 50% in size
G9a inh: G9a (human) methyltransferase inhibition; Q96KQ7; G9a H3K9 monomethylation, AlphaScreen, 2 h; Potency, µM (doses to about 102 µM), inactives show at the highest dose activity, negative = inhibition, most hits filed as inhibitors; 350,000 compounds, 8.8% hits; also: potency is read from the fitted curve at half-maximal effect; % is scaled to controls: 0 for no effect and ±100 for the full control effect; nearly all actives have a fitted effect of over 75% in size
Target sequence (Q96KQ7 913-1193 limits assumed): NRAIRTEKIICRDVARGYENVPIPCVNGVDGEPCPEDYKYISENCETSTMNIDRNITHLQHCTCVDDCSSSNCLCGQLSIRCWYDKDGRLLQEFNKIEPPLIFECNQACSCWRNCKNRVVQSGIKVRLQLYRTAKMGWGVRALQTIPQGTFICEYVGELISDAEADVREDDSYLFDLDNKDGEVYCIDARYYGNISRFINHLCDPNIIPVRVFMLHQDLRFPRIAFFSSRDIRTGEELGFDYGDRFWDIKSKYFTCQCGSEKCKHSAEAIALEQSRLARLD
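Using a bead-based AlphaScreen, monomethylated H3K9 product from 2 h room-temperature reactions (G9a 20 nM, peptide 500 nM, SAM 20 uM) was detected with 0.5 ug/mL rabbit anti-H3K9me1 antibody.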
HP1b chromo inh: inhibitors of HP1-beta chromodomain binding to methylated histone tails. AlphaScreen HP1-beta / biotin-H3K9me3 peptide binding. Potency, µM (top dose mostly 114 µM), for the others: top-dose activity change, negative = inhibition, usual class: inhibitors. 390,000 compounds, 0.56% hits. AID 540317; also: potency is read from the fitted curve at half-maximal effect; nearly all actives have a fitted effect of over 70% in size
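Compound inhibition of the preformed complex between 50 nM HP1-beta and 50 nM biotinylated H3K9me3 peptide was read by AlphaScreen. Buffer was PBS pH 7.4 with 0.01% Tween-20. Incubations ran 30 min at room temperature, with 10 ug/mL donor/acceptor beads.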
BAZ2B inh: blocks human BAZ2B. Q9UIF8. 360,000 compounds, 4.4% hits. Potency, µM (doses to about 114 µM), inactives show at the top dose activity change, negative = inhibition, actives largely listed as inhibitors. AlphaScreen BAZ2B-H3K14Ac peptide displacement; also: potency is read from the fitted curve at half-maximal effect; % is scaled to controls: 0 for no effect and ±100 for the full control effect; nearly all actives have a fitted effect of over 60% in size
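Compounds, titrated to a top concentration of 110 uM, were incubated 30 min at room temperature with preformed BAZ2B/acetyl-K14 H3 peptide complex (50 nM each). Proximity signal was measured by AlphaScreen after 20 min with beads.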
PI5P4K alpha inh: PI5P4K alpha (human) kinase inhibition; PI5P4Kalpha enzyme, ADP-Glo luminescence, 60 min; hits give low values; max response, %; 330,000 compounds, 1.2% hits; AID 652105; active = max response of -50% or lower; inconclusive = between -30% and -50%; inactive = -30% or higher; also: value at the top dose of about 77 µM; % is scaled to controls: 0 for no effect and ±100 for the full control effect
Target sequence (P48426 whole entry, looked up): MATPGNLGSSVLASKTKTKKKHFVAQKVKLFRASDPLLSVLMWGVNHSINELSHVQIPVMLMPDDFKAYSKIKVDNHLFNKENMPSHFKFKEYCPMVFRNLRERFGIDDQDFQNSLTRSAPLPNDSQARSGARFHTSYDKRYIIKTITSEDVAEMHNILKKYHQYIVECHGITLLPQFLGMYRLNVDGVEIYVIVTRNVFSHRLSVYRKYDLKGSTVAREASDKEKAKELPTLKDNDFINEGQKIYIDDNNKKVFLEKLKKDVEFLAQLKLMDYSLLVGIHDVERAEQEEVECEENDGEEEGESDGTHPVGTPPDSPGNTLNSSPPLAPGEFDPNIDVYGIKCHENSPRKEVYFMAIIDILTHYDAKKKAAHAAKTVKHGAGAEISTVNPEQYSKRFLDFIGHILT
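Luminescence from ADP-Glo served as readout of PI5P4Kalpha activity in a qHTS format. Reaction: enzyme, substrate, compound, ATP at 5 microM final, 60 min at RT.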
L3MBTL1 inh: inhibitors of human L3MBTL1. Q9Y468. AlphaScreen L3MBTL1–H3K9me1 peptide binding. Potency, µM (titrated, usually from 57.1 µM), without a hit: top-dose activity, negative = inhibition, hits mostly inhibitors. 230,000 compounds, 0.66% hits. AID 485360; also: potency is read from the fitted curve at half-maximal effect; % is scaled to controls: 0 for no effect and ±100 for the full control effect; nearly all actives have a fitted effect of over 60% in size
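First, the protein-peptide complex forms for 30 min at room temperature (L3MBTL1 50 nM, biotinylated H3K9me1 peptide 75 nM). Next, compounds are pin-transferred and incubated 30 min. Finally, AlphaScreen beads are added and read after 30 min.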
The depositor's hits bear a star; ? = inconclusive; / = no result shown; [ ] = dose if it differs, or a comment. Unless noted, calls follow the shape of the dose curve; as a rule, active = well fitted inhibition curve with a large enough effect; inconclusive = small, poorly fitted or top-dose-only effect; inactive = no such curve, though single readings can be large or run the other way.

SMILES | JMJD2A Tudor | G9a inh | HP1b chromo inh | BAZ2B inh | PI5P4K alpha inh | L3MBTL1 inh
O=C(O)CCc1ccc(-c2ccc(Cl)cc2)n1CC(=O)O | ? | 45µM* | 25% | -32% | / | -10%
O=C1c2ccccc2C(=O)N1CC#CCN1CCN(C2CCCCC2)CC1 | ? | 20µM* | 15% | ? | 1 | 3%
COCCN1C(=O)C(=O)/C(=C(/O)c2cccc(OC)c2)C1c1ccncc1 (centres undefined) | ? | 50µM* | 6% | -17% | -6 | 49%
COc1cc(OC)cc(-c2nc3n(n2)C(c2ccccc2)C(C(N)=O)=C(C)N3)c1 (centres undefined) | -7% | 21%[59 µM] | 29% | -2% | / | /
CC(=O)Nc1ccc(S(=O)(=O)NCCSc2ccccn2)cc1 | ? | 2.5µM* | 63% | -4% | -7 | 5%
COc1ccccc1Cc1nc2ccccc2n1S(=O)(=O)c1ccc(Cl)cc1 | -14% | 25µM* | 30% | -5% | -4 | 10%
CC1(C)C2CC[C@]1(C)[C@@H](O)C2 | / | 3%[12.7 µM] | / | / | / | /
CCN(C(=O)c1cc(S(=O)(=O)N2CCCC2)cn1C)c1ccc(OC)cc1 | -35% | -4%[59 µM] | 10% | -2% | / | /
O=C(NCCCc1cnc[nH]1)NCCCN(Cc1ccc(Cl)cc1)c1ccc(Br)cn1 | 45µM* | / | ? | / | / | /
O=C(NCc1ccccc1Cl)C1CCN(C(=O)c2ccc(F)cc2)CC1 | / | / | / | / | -11 | /
CCOC(=O)c1c(NC(=O)CSc2nc3ccccc3s2)sc(C(C)=O)c1C | -1% | 44% | 12% | 2% | / | 1%
CN1C(=O)C2(c3ccccc31)N(c1cccc(F)c1)C(=O)CS2(=O)=O (centres undefined) | -11% | 16µM* | 54% | 27%[57.1 µM] | / | /
O=C1Cc2ccccc2C(=O)N1c1ccc(F)cc1Cl | -23% | 50µM* | 20% | -12% | ? | /
O=C(CSc1nnc(-c2ccc(S(=O)(=O)N3CCCC3)cc2)o1)NCc1ccco1 | -28% | ? | 46% | 50µM* | / | -20%
CCN1CCN(C(=O)C(C)Nc2cc(Cl)c(OC)cc2OC)CC1 (centres undefined) | -29% | 40µM* | 11% | / | -6 | -19%
CN(C)/C=C1\C(=O)NN=C1c1ccccc1 | -3% | 50µM* | 34% | -27% | 3 | 20%
COC(=O)c1sc(NC(=O)c2cccc([N+](=O)[O-])c2)c(C(N)=O)c1C | -11% | 10µM* | ? | 1% | -15 | 1%
C(=Cc1cccnc1)c1ccncc1 | -10% | / | 23%[57 µM] | / | -1 | /
COc1ccc2cc(C(=O)C3CCCN(C(=O)c4cnn(C(C)C)c4)C3)ccc2c1 (centres undefined) | 18µM* | 2% | 4% | -22% | -10 | /
Cc1ccc(N=Nc2c(N)n[nH]c2N)cc1 | ? | 35µM* | -2% | ? | 2 | /
O=C1/C(=C/c2cccs2)SC(=S)N1CCC(=O)N1CCCCC1CCO (centres undefined) | ? | 50µM* | 6% | 22µM* | -4 | /
O=S(=O)(N1CCN(c2nc(-c3cccs3)nc3ccccc23)CC1)C(F)(F)F | 11% | / | 38% | / | / | /
Cc1cc[n+](-c2[nH]c(=O)sc2/C=N/N=C(\[O-])c2ccncc2)cc1C | -7% | -6% | 37% | ? | -2 | /
O=C(Nc1ccc2snnc2c1)N1CCOCC1 | -5% | ? | 21% | 9% | -7 | 4%
C=C(c1ccccc1)c1ccc(N(C)C)cc1 | 45µM* | 17%[2.33 µM] | ? | ? | 11 | /
SMILES | JMJD2A Tudor | G9a inh | HP1b chromo inh | BAZ2B inh | PI5P4K alpha inh | L3MBTL1 inh
COc1cc(/C=N/N=C2/C(=O)Nc3ccccc32)cc(OC)c1O | ? | 2.8µM* | -55% | 50µM* | ? | -18%
CCCC(=O)Nc1ccc(C(=O)NCc2ccccc2Cl)cc1 | -16% | 11%[59 µM] | 12% | 1% | 7 | 37%
CCc1ccccc1NC(=O)N1CC(C)Sc2ccccc21 (centres undefined) | 7% | 5%[59 µM] | 37% | 24% | / | /
CCS(=O)(=O)c1nc(S(=O)(=O)c2ccc(Cl)cc2)c(NCc2ccc(Cl)cc2)s1 | -16% | 2%[59 µM] | 25% | 0% | / | /
CCOC(=O)C1(C)/C(=N/Nc2ccccc2)C(=O)C(=O)N1c1ccccc1 (centres undefined) | 32µM* | 8.9µM* | 40µM* | ? | -6 | /
CCCC(=O)Nc1c2c(nn1-c1ccc(C)cc1C)CSC2 | -19% | 22µM* | 28% | -5% | / | -4%
COc1ccc(-c2cc(C3CCN(c4ccc(C(C)=O)cc4[N+](=O)[O-])CC3)[nH]n2)cc1 | ? | 24%[0.0925 µM] | -15% | ? | / | -19%
CCN(CC)C(=O)c1sc(NC(=O)c2ccc(Br)o2)c(C(=O)OC)c1C | -10% | 13% | 19% | 0% | / | /
COc1ccc(C(C(=O)Nc2ccc(C(C)C)cc2)N(C)C(=O)c2ccc(=O)[nH]c2)cc1 (centres undefined) | 50µM* | -35% | -16% | -6% | -30 | /
O=C(CBr)N1CCc2ccccc2C(c2ccccc2)C1 (centres undefined) | 6% | 32µM* | 32% | -30% | 0 | 6%
CCCC(=O)N(C1CC(C)C(C#N)(C#N)C1(C#N)C#N)N(C)C (centres undefined) | -33% | 7.1µM* | 4% | 16% | -4 | -5%
Cc1ccc(-c2nc3c4ccccc4n(CC(=O)NCc4ccc(F)cc4)c(=O)n3n2)cc1 | -14% | -8%[59 µM] | 59% | 32% | / | /
CCOc1ccc(CCNC(=O)c2cnc3c(-c4ccc(F)cc4)c(C)nn3c2C)cc1OCC | ? | 11%[59 µM] | 76% | -11% | / | /
Cc1ccc(C)c(CN2C(=O)c3ccccc3S(=O)c3ccc(C(=O)NCc4ccccc4)cc32)c1 (centres undefined) | -14% | -27%[59 µM] | 35% | -15% | / | /
COc1ccc(C2C=C(c3ccccc3)Nc3nc(NC(=O)c4cccc([N+](=O)[O-])c4)nn32)cc1 (centres undefined) | -15% | -7%[59 µM] | 14% | -15% | / | /
COc1ccc(S(=O)(=O)NCC(c2ccc3c(c2)OCO3)N2CCN(C)CC2)cc1OC (centres undefined) | -15% | 50µM* | 7% | 9% | -1 | -12%
O=C(c1ccco1)N1CCN(/C=C2\Nc3ccccc3C(=O)N2c2ccc(F)cc2)CC1 | -6% | / | 29% | / | / | /
CCN1CCN(Cc2ccc(NC(=O)c3cc(NC(=O)N4CCNC4=O)cc(OC)c3)cc2C(F)(F)F)CC1 | -28% | 16%[12.7 µM] | 40% | ? | 0 | /
Nc1nc(N)c2[nH]cnc2n1 | -7% | / | 71% | / | 1 | /
CCOC(=O)C1=C(CN2CCN(C)CC2)NC(=O)NC1c1ccc(F)cc1 (centres undefined) | 10% | 4%[59 µM] | 22% | 6% | / | /
Cc1cccc(C(=O)NC(=S)NNC(=O)COc2ccc(Cl)cc2)c1 | ? | 3.2µM* | ? | -16% | 14 | 7%
CSc1nnc(-c2sc(-c3ccccc3)nc2C)n1C | -1% | 2% | 16% | -1% | / | -4%
CCN(CC)C(=O)c1sc2c(c1C)c(=O)n(CCc1ccccc1)c(=O)n2Cc1ccc(C)cc1 | -5% | -2%[59 µM] | 29% | -5% | / | /
COCCn1cnnc1SCC(=O)Nc1sc2c(c1C#N)CCC2 | -21% | 14%[2.33 µM] | 10% | -4% | -22 | -11%
